# Several values for one entry are separate records, joined by “and”; a condition that tells them apart may be missing. Identical values can stand only once. Results filed as inconclusive are left out. Entries that show only a call come without a potency. Activity calls are given as the source filed them. Calls come from the whole dose curve; as a rule, active = well fitted inhibition curve with a large enough effect in the repeat runs; inconclusive = weak or mixed curves; inactive = no such curve, though single readings can be large or run the other way.
# Biological target: Cytochrome P450 2D6 (Homo sapiens) (UniProt P10635)
# Sequence (P10635 whole entry, looked up): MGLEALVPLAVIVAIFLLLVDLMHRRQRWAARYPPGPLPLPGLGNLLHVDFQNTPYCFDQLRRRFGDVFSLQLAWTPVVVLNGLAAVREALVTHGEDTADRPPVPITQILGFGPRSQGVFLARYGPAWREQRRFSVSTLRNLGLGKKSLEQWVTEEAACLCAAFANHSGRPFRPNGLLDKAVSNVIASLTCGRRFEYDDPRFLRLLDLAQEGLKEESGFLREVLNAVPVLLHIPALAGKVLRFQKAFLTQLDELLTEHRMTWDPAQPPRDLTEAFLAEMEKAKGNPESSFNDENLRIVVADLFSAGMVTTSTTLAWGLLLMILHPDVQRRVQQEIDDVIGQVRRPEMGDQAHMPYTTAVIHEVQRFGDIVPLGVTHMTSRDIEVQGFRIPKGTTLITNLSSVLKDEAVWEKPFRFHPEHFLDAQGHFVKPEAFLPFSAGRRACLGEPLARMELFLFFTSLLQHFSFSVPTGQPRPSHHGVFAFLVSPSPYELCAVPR
# Assay: Cytochrome P450 Family 2 Subfamily D Member 6 (CYP2D6) small molecule antagonists: luciferase reporter qHTS assay (AID 1671196); note: nearly all actives have a fitted effect of over 50% in size
# Settings: P450-Glo CYP2D6 enzyme assay, luciferin luminescence, 1 h; series mostly up to 115 µM
# From the text: U.S. Tox21 Program National Center for Advancing Translational Sciences [NCATS] U.S. Environmental Protection Agency [EPA] National Institutes of Environmental Health Sciences [NIEHS] National Toxicology Program [NTP] U.S. Food and Drug Administration [FDA] Tox21 Assay Overview: Cytochrome P450 (CYP) enzymes are membrane-bound hemeproteins that play a key role in metabolism of drugs and xenobiotics. Evaluation of the effect of chemicals on CYP isozymes is useful to minimize the adverse drug reactions and toxicities in drug development process. Tox21 chemicals were tested for their effect on CYP enzyme activities by using P450-Glo (TM) screening systems (Promega Corporation, Madison, WI). These systems provide a luminescent method containing proluciferin substrates and are converted to luciferin products by CYP isozymes. The luciferin products formed are detected with a luciferin detection reagent, and the amount of light produced is proportional to CYP activity. P450-Glo (TM) CYP2D6 screening system (Catalog. No. V9890) was used to detect the compounds that interfere in CYP2D6 activity.
# Tox21 Assay Protocol Summary: Two ul of enzyme-substrate mix was dispensed into medium binding white/solid 1536-well plates (Greiner Bio-One North America Inc., Monroe, NC) using a BioRaptr Flying Reagent Dispenser (FRD, Beckman Coulter, Brea, CA). […] The assay plates were incubated at room temperature for 10 min. Then 2 ul of NADPH regeneration solution was added to each well of the assay plates using an FRD and incubated at room temperature for 1 h. The reaction was stopped by adding 4 ul of detection reagent using an FRD and after 20 min incubation at room temperature the luminescence signal was measured using a ViewLux plate reader (Perkin Elmer, Shelton, CT). Data were expressed as relative luminescence units.
# Potency is the fitted concentration of half-maximal effect.
row,Structure (SMILES),Potency
1,CCC(C)(C)C1CCCCC1OC(C)=O (stereo not given),inactive
2,C/C=C1/C(=O)C[C@H]2[C@@H]3CCC4=CC(=O)CC[C@]4(C)[C@H]3CC[C@]12C,inactive
3,CCCC(c1cc(C(C)(C)C)c(O)cc1C)c1cc(C(C)(C)C)c(O)cc1C,28.6 µM (active)
4,COc1cc(/C=C/C(=O)O[C@H]2CC[C@]34C[C@]35CC[C@]3(C)[C@@H]([C@H](C)CCC=C(C)C)CC[C@@]3(C)[C@@H]5CC[C@H]4C2(C)C)ccc1O,inactive
5,CC(=O)SC[C@@H](Cc1ccccc1)C(=O)NCC(=O)OCc1ccccc1,1.1 µM (active)
6,CCOC(=O)O[C@H](C)OC(=O)c1ccc2c(c1)cc(C(=O)NC1CCN(C(C)C)CC1)n2Cc1cc(-c2ccc(Cl)s2)on1,37.3 µM (active)
7,O=C(N/N=C/c1ccccc1O)c1ccncc1,27.5 µM (active)
8,CCCCN1CCCC[C@H]1C(=O)Nc1c(C)cccc1C,0.617 µM (active)
9,CCCCCCCC/C=C/CCCCCCCC1=NCCN1CCO,5.03 µM (active)
10,Oc1cccc2cc3cccc(O)c3c(O)c12,inactive
11,CC1=C(/C=C/C(C)=C/C=C/C(C)=C/C=O)C(C)(C)CCC1,63 µM (active)
12,COc1cc(-c2ccc(N=C=O)c(OC)c2)ccc1N=C=O,inactive
13,Nc1ccc2c3c(cccc13)-c1ccccc1-2,inactive
14,O=C(NOCC1CC1)c1ccc(F)c(F)c1Nc1ccc(I)cc1Cl,inactive
15,Cc1cccc(CN2CCN(C(c3ccccc3)c3ccc(Cl)cc3)CC2)c1 (stereo not given),3.09 µM (active)
16,CCCCN1C(=O)[C@@H]([C@H](O)C2CCCCC2)NC(=O)C12CCN(Cc1ccc(Oc3ccc(C(=O)O)cc3)cc1)CC2,inactive
17,CCCCCCCCn1sc(Cl)c(Cl)c1=O,28.3 µM (active)
18,CNc1ccc(O)cc1,12.6 µM (active)
19,Cc1cc(O)c(C(C)(C)C)cc1Sc1cc(C(C)(C)C)c(O)cc1C,25.1 µM (active)
20,C=CC(=O)OCCn1c(=O)n(CCOC(=O)C=C)c(=O)n(CCOC(=O)C=C)c1=O,inactive

row,Structure (SMILES),Potency
1,CSc1ccc(/C=C2/C(C)=C(CC(=O)O)c3cc(F)ccc32)cc1,inactive
2,CCCCCCC[N+](CC)(CC)CCCCc1ccc(Cl)cc1,0.219 µM (active)
3,O=c1[nH]cnc2nc[nH]c12,inactive
4,C=CC(=O)OCC(CO)(COC(=O)C=C)COC(=O)C=C,40.1 µM (active) and 63.3 µM (active)
5,CCc1cc(Cc2cc(CC)c(N)c(CC)c2)cc(CC)c1N,25.2 µM (active)
6,Cc1cc(CCN2CCN(c3nsc4ccccc34)CC2)cc2c1NC(=O)CC2(C)C,17.8 µM (active)
7,CCCCCCCCCCCCCCCC(=O)OC[C@H](O)[C@H]1OC(=O)C(O)=C1O,inactive
8,CCC(Cl)C(Cl)C(Cl)CC(Cl)C(Cl)C(C)Cl (stereo not given),35.6 µM (active)
9,CCCCCCCC[N+](CCCCCCCC)(CCCCCCCC)CCCCCCCC,0.563 µM (active)
10,COc1cc(-c2nc(NC(=O)c3cc4cc(C)cc(C)c4n3CC(=O)O)sc2CCC2CCCCC2)c(OC)cc1Cl,inactive
11,O=C(Oc1ccccc1)c1ccccc1C(=O)Oc1ccccc1,inactive
12,CC(NN)c1ccccc1 (stereo not given),15.1 µM (active)
13,O=C(O)c1c(Cl)cccc1Cl,inactive
14,Nc1ccccc1O,31.3 µM (active)
15,Cc1cc(O)c2ccccc2c1O,17.4 µM (active)
16,CO[Si](CCCNc1ccccc1)(OC)OC,inactive
17,O=C(O)c1ccc(Cl)c(Cl)c1,inactive
18,Clc1ccc2n[nH]nc2c1,inactive
19,Nc1c(Cl)cc(Cl)cc1Cl,inactive
20,O=c1[nH]sc2cc(Cl)ccc12,inactive

# — PubChem BioAssay (Tox21)
